These results are taken from PubChem BioAssay (NCI).

Compounds without any hit were thinned out: in the full panel of roughly 79,000, 15% have a hit. Unmarked numbers belong to inactive results. Calls of active or inactive are those of the source. Rule as the data show it: active = growth inhibition above about 70%; inactive = the rest.

Test [1] is described as follows: NCI Yeast Anticancer Drug Screen. Data for the rad50 strain (AID 155).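 Also: 0% = growth of vehicle-only cultures of the same strain.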 As to conditions: S. cerevisiae rad50 strain growth inhibition; at 50.0 µM; active compounds read high. The essentials: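 A DNA repair-deficient yeast mutant serves as the test organism; compound-induced growth inhibition is calculated against vehicle-treated cells.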
The nature of test [2]: NCI Yeast Anticancer Drug Screen. Data for the mec2-1 strain (AID 157). Particulars: S. cerevisiae mec2-1 strain, at 50.0 µM, active compounds read high. The method, boiled down:
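Mutant yeast (mec2-1) grown with compound; growth inhibition relative to vehicle control reported.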

A short description of test [3]: NCI Yeast Anticancer Drug Screen. Data for the sgs1 mgt1 strain (AID 161).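 Also: 0% = growth of cultures given vehicle only.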 Particulars: S. cerevisiae sgs1 mgt1 strain, at 50.0 µM, active compounds read high. The method, boiled down: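 Compounds are added to genetically altered yeast, and growth is compared with cultures given vehicle alone to give percent inhibition.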
Test [4] is described as follows: NCI Yeast Anticancer Drug Screen. Data for the cln2 rad14 strain (AID 165).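 Also: 0% = growth equal to vehicle treated cultures.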 As to conditions: S. cerevisiae cln2 rad14 strain, at 50.0 µM, active compounds read high. The essentials: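 Readout is yeast growth inhibition versus vehicle-treated controls, using a strain with cln2 and rad14 alterations exposed to compound.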
Test [5] is described as follows: NCI Yeast Anticancer Drug Screen. Data for the bub3 strain (AID 167). Particulars: S. cerevisiae bub3 mutant strain, at 50.0 µM, active compounds read high. The essentials: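 Inhibition values come from growth of compound-treated mutant yeast normalised to vehicle-treated controls.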
A short description of test [6]: NCI Yeast Anticancer Drug Screen. Data for the mlh1 rad18 strain (AID 175). As to conditions: S. cerevisiae mlh1 rad18 strain growth inhibition; at 50.0 µM; active compounds read high. The essentials: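 Genetically defined yeast (DNA repair-deficient) exposed to compounds; growth inhibition determined relative to vehicle.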

Consider `Nc1ccc2cc(S(=O)(=O)O)cc(S(=O)(=O)O)c2c1`, for which the growth inhibition in test [1] is 39.3%; in test [2], -5.2%; in test [3], 6.6%; in test [4], -18.9%; in test [5], -0.15%; in test [6] it was 31.8%.
As to `N#CC1(C#N)C(c2ccccc2)C=CC12OCCCO2` (stereo not given), the growth inhibition was 10.9% in test [1]; 6.75% in test [2]; 3.9% in test [3]; 32% in test [4]; -5.3% in test [5]; 23.2% in test [6].
As to `CN(C)c1ccc(C2c3c(oc4ccccc4c3=O)Oc3oc4ccccc4c(=O)c32)cc1`, the growth inhibition is 3.8% in test [1]; -0.15% in test [2]; -9.85% in test [3]; 5.4% in test [4]; 0.35% in test [5]; -17.5% in test [6].
For `S=C(Nc1ccccc1)Nc1nc(-c2ccccc2)c(N=Nc2ccc(Cl)cc2)s1`, the growth inhibition in test [1] is 42.5%; in test [2], 2.6%; in test [3], 22.2%; in test [4], 18.6%; in test [5], -0.85%; in test [6] it was 9.45%.
With `C=Cc1c2[n-]c(c1C)/C=c1\[n-]/c(c(C)c1C=C)=C\c1[n-]c(c(CCC(=O)O)c1C)/C=c1\[n-]/c(c(C)c1CCC(=O)O)=C\2.[Co]`, the growth inhibition is 14.8% in test [1]; 54.9% in test [2]; 53.6% in test [3]; -2.05% in test [4]; 19.2% in test [5]; 59.9% in test [6].
As to `CCCCCCCCCCOC(=O)Nc1cccc(O)c1`, the growth inhibition in test [1] is 29.8%; in test [2] it was 92.8% (active); in test [3] it was 95.4% (active); in test [4], 18.9%; in test [5] it was 96.9% (active); in test [6], 86.5% (active).
On to `CC(=O)NNc1nc(C)c(C(=O)/C=C/c2ccccc2Cl)s1`, for which the growth inhibition is 37.5% in test [1]; 16.1% in test [2]; 17.4% in test [3]; 19.4% in test [4]; 23.1% in test [5]; 43.5% in test [6].
Regarding `O=C1Oc2ccccc2CC1C(=O)c1ccc(Cl)cc1` (stereo not given), the growth inhibition in test [1] was -7.75%; in test [2] it was -0.25%; in test [3], 8.95%; in test [4], -61.1%; in test [5], -21.4%; in test [6], 7.75%.
Turning to `N#Cc1nc(-c2ccco2)oc1N`, the growth inhibition is -20.8% in test [1]; 1.85% in test [2]; -23.2% in test [3]; 3% in test [4]; -10.2% in test [5]; -5.8% in test [6].
Regarding `CCCCCCCCCC[C@@H](OC(C)=O)[C@@H]1CC[C@@H]([C@@H]2CC[C@@H]([C@@H](O)CC#C/C=C/CCCCCCC[C@@]3(Sc4ccccc4)C[C@H](C)OC3=O)O2)O1`, the growth inhibition in test [1] is -27.9%; in test [2], -8.2%; in test [3], -16.1%; in test [4], 4.25%; in test [5], -15.3%; in test [6] it was -12.1%.
For the molecule `OCCCCN(CCO)CCCCO`, the growth inhibition in test [1] was -2.75%; in test [2], -7.25%; in test [3] it was -1.5%; in test [4] it was -12.4%; in test [5], 13.9%; in test [6], -3.5%.
`N#CCCN(CCC#N)Cc1ccc2c(O)c(CN(CCC#N)CCC#N)ccc2c1O`: the growth inhibition in test [1] is 23.8%; in test [2], 7.35%; in test [3], 3.35%; in test [4], -1.65%; in test [5], -0.15%; in test [6], 3.65%.
For the molecule `CCOP(=O)(OCC)/C(C#N)=C\c1ccc(OC(C)=O)cc1`, the growth inhibition in test [1] was -6.15%; in test [2], -30.1%; in test [3], -9%; in test [4], 23.5%; in test [5], -25.6%; in test [6], -31.9%.
As for `COc1ccc(C=Nc2ccc(Cl)cc2)cc1`, the growth inhibition was -11.5% in test [1]; -25.2% in test [2]; 4.45% in test [3]; -18.7% in test [4]; 2.55% in test [5]; 3.55% in test [6].
Take `Brc1ncnc2c1ncn2C1CCCO1` (stereo not given): the growth inhibition was -21.3% in test [1]; -12.8% in test [2]; -1.5% in test [3]; -29.6% in test [4]; 34.4% in test [5]; -32.2% in test [6].
On to `CCCNc1ncnc2[nH]ncc12`, for which the growth inhibition in test [1] is -44.1%; in test [2], -25.9%; in test [3] it was -39.9%; in test [4] it was -23%; in test [5] it was -42.2%; in test [6], -32%.
Take `O=C1c2c(ccc3c2CCC3)CC12Cc1cc3c(cc1C2)CCC3`: the growth inhibition is -33.8% in test [1]; -32.5% in test [2]; -22.9% in test [3]; 10.9% in test [4]; -0.5% in test [5]; -15.2% in test [6].
On to `C1=NC(c2ccccc2)=CN(C2CCCCCCC2)C1(c1ccccc1)C1CCCCCCC1` (stereo not given), for which the growth inhibition in test [1] is 40%; in test [2], 72.2% (active); in test [3], 40.2%; in test [4], 45.6%; in test [5], 61.4%; in test [6], 50.4%.
On to `NC(C(=O)O)c1ccccc1C(=O)O` (stereo not given), for which the growth inhibition in test [1] was -21.4%; in test [2] it was -19.9%; in test [3], -13.4%; in test [4] it was 0.8%; in test [5], -7.8%; in test [6] it was -21.9%.
Consider `CC(C)(C)NC(=O)NCc1ccc(Cl)c(Cl)c1`, for which the growth inhibition in test [1] was 2.95%; in test [2], 27.4%; in test [3], 17.8%; in test [4] it was -6.05%; in test [5], -5.05%; in test [6] it was 21.6%.
